Test results taken from PubChem BioAssay AID588855 (National Center for Advancing Translational Sciences (NCATS), 2011).
The campaign covered roughly 410,000 compounds. About 5,000 (1.2%) were called active. Inconclusive results (about 13%) are left out. Calls follow the shape of the dose curve; as a rule, active = well fitted inhibition curve with a large enough effect; inconclusive = small, poorly fitted or top-dose-only effect; inactive = no such curve, though single readings can be large or run the other way. What follows is part of a selection rich in actives, with near analogues and random picks from the rest. A call without a number means that no potency is given here.

Test: qHTS for Inhibitors of TGF-b; also: nearly all actives have a fitted effect of over 65% in size
Settings: HepG2 CAGA-GFP TGF-b/SMAD3 reporter, GFP fluorescence, 18 h, TGF-beta stimulated, 500 pg/mL final; series mostly up to 46.1 µM
Summary of the method: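 HEPG2 CAGA-GFP reporter cells (1000/well, DMEM with 1% FBS) received compounds, then recombinant TGF-beta at 500 pg/mL final for 18 hours at 37 degrees C. Per-cell GFP summed per well was normalised to unstimulated and stimulated DMSO controls before curve fitting.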
Potency is read from the fitted curve at half-maximal effect.

SMILES	Potency
CCOc1ccc(N(CC)C(=O)C2CCN(S(=O)(=O)c3cccc4nonc34)CC2)cc1	inactive
COc1ccc(C2C(=O)N(C3CCCCC3)CC(=O)N2Cc2ccccc2Cl)cc1OC (stereo not given)	inactive
CCCCCCC1(C)NC(c2ccc3c(c2)OCO3)=CC(c2ccccc2O)N1 (stereo not given)	inactive
COc1cccc(CN2CCc3nc(SCC(=O)Nc4ccccc4)[nH]c(=O)c3C2)c1	inactive
COc1cncc(-c2cnc3sc(NCCc4ccccn4)nn23)c1	7.94 µM (active)
O=C(c1ccccc1)N1CCN(c2cc(-c3ccccc3)nc3cc(-c4cccc(Cl)c4)nn23)CC1	inactive
CC(C)(C)c1ccc(C(=O)C[n+]2cccc3cc(Cl)ccc32)cc1	inactive
Cc1cccc(NC(=S)NCCN(C2CCCCC2)C2CCCC2)c1	17.8 µM (active)
COc1ccccc1NC(=O)CC(NCCN(C)C)C(=O)O (stereo not given)	inactive
COc1ccc(C(=O)NCC(=O)N/N=C/c2ccc([N+](=O)[O-])s2)cc1OC	11.2 µM (active)
COc1ccc(/C=C/c2nnc(NC(=O)C(C)C)s2)cc1	inactive
COC(=O)c1ccc(NC(=O)CSc2n[nH]c(-c3ccccc3)n2)cc1	inactive
CCOC(=O)c1sc(NC(=O)/C=C/c2ccc(C(C)C)cc2)c(C(=O)OCC)c1C	inactive
Cc1ccc(-c2nnc(SCc3ccccc3C)o2)cc1	inactive
CC(=O)Nc1cnc(-c2ccc(O)cc2C)cn1	inactive
Cc1ccc(S(=O)(=O)CCC(=O)OCC(=O)N(C)Cc2ccccc2)cc1	inactive
COC(=O)N/N=C/c1cn(CCCOc2ccc(C)cc2)c2ccccc12	14.1 µM (active)
Cc1ccc(-c2cccc([C@H]3[C@@H]4C=CC[C@@H](C)[C@@H]4C(=O)N3Cc3ccccc3)c2)cc1	20 µM (active)
C=C1C=C(C(F)F)n2ncc(C(=O)NCCc3ccccc3OC)c2N1	inactive
Clc1cccc(Cc2c(-c3cccc(Cl)c3)nc3ccc(Cl)cn23)c1	10 µM (active)

SMILES	Potency
Cc1ccc2sc(N(CCN(C)C)C(=O)/C=C/c3cccs3)nc2c1C	inactive
CCOC(=O)c1c(C)oc2cc(Sc3ccccc3)c(O)c(O)c12	10 µM (active)
COc1cc(Nc2nc3ccc(Cl)cc3n3cnnc23)cc(OC)c1OC	inactive
COc1ccccc1Nc1c2c(nc3ccc(NC(=O)/C=C/c4cc(OC)c(OC)c(OC)c4)cc13)CCCC2	4.47 µM (active)
Cc1ccccc1Cn1c2ccccc2c2cnn(CC(=O)NCc3ccco3)c(=O)c21	inactive
COc1ccc(N(Cc2ccc(N(C)C)cc2)C(=O)c2ccc(S(C)(=O)=O)cc2)cc1	inactive
O=C(CCS(=O)(=O)c1ccccc1)Nc1nc2c(s1)CCCC2	inactive
O=C(OCC(=O)N1CCN(C(=O)c2ccco2)CC1)c1cccc(O)c1	inactive
Cc1ccc(NC(=O)C2CCCN2S(=O)(=O)c2cccc3cccnc23)c(C)c1 (stereo not given)	inactive
CCOc1ccc(-c2nonc2NC(=O)c2oc3ccc(C)cc3c2C)cc1OCC	inactive
O=C(Nc1cccc(NC(=O)c2ccccc2[N+](=O)[O-])c1)c1ccccc1Cl	inactive
Cc1cc(=O)n(CC(=O)Nc2cccc([N+](=O)[O-])c2)c(-n2nc(C)cc2C)n1	inactive
Cc1ccc(CN2CCC(CNC(=O)c3cnn(-c4ccccc4Cl)c3C3CCN(C(=O)OC(C)(C)C)CC3)CC2)cc1	15.8 µM (active)
CC(C)OCC(O)CN1CCN(C(c2ccccc2)c2ccccc2)CC1 (stereo not given)	inactive
CCCN(CCC)C(=O)Cn1c(=O)n(-c2ccc(Cl)cc2)c(=O)c2c3c(sc21)CCCCC3	inactive
COc1ccc(S(=O)(=O)NCCOc2ccccc2)cc1F	inactive
O=C(NNc1ccccc1Cl)C(O)(c1cccc(C(F)(F)F)c1)c1cccc(C(F)(F)F)c1	15.8 µM (active)
CN(C)c1ccc(/C=C/c2c3ccccc3nc3ccccc23)cc1	inactive
Cc1ccc(C)c(Cn2c(CCCNC(=O)C3CCCCC3)nc3ccccc32)c1	inactive
Cc1ccccc1S(=O)(=O)NC(=O)C1(C)CCN1C(=O)Cc1ccc(Cl)cc1Cl (stereo not given)	inactive

SMILES	Potency
CCOc1ccccc1NC(=O)CCn1cnnn1	inactive
CC(C)Cn1c(N)c(C(=O)NCc2cccs2)c2nc3ccccc3nc21	15.8 µM (active)
COc1ccc(-n2c(SC)nc3sc4c(c3c2=O)CCN(C(C)=O)C4)cc1	inactive
COc1ccc2c(c1)c(=Cc1ccc(N(C)C)cc1)c1cc(-c3ccccc3)[n+](C)n12	5.01 µM (active)
CC(=O)N(CN1C(=O)C2CC=CCC2C1=O)c1cccc(Cl)c1 (stereo not given)	inactive
Cc1ccc(S(=O)(=O)n2nc(-c3ccc(Cl)cc3)nc2NCc2ccccc2)cc1	inactive
O=C(O)C1CCN(c2ccc([N+](=O)[O-])cc2[N+](=O)[O-])CC1	inactive
CCOC(=O)c1cnc2c(C)cc(C)cc2c1Nc1ccc(N2CCOCC2)cc1	inactive
COCCNc1nc(NCc2ccc(NC(C)=O)cc2)c2sccc2n1	inactive
CCN(CC)CCNC(=O)c1cc2c(=O)oc3ccc(C)cc3c2s1	inactive
CCN(CC)CCNC(=O)Cn1ncc2c3ccccc3n(Cc3ccccc3C)c2c1=O	14.1 µM (active)
Cc1ccc(-n2c(SCC(=O)N3c4ccccc4Sc4ccccc43)nnc2-c2ccncc2)cc1	inactive
Cc1csc(NCC(=O)c2c[nH]c3ccccc23)n1	inactive
CCCCNc1ccc(-c2nc(-c3ccncc3)no2)cc1[N+](=O)[O-]	inactive
Cc1ccc2nc(COc3ccc(NC(=O)COc4ccccc4F)cc3)cc(=O)n2c1	inactive
Cc1nc2ccccn2c(=O)c1NC(=O)c1c(F)cccc1F	inactive
CCOc1cccc2sc(N3CCN(C(=O)C4CC4)CC3)nc12	inactive
CCOC(=O)CNC(=O)/C(=C\c1ccc(F)cc1)NC(=O)c1ccccc1	inactive
CCOc1ccc(CCNC(=O)Cn2nc(CC)n3c(cc4sc(CC)cc43)c2=O)cc1OCC	inactive
Oc1c(CN2CCCC2)cc(COCc2ccccc2)c2cccnc12	4.47 µM (active)
